# Screens (PubChem BioAssay)
# Only some compounds are listed: those with a hit (about 6% of all), similar ones and a draw of the others.
# DRD3 agonist: agonists of human D3 dopamine receptor; D3R DiscoveRx beta-arrestin cells, luminescence, 90 min; max activation, %; 410,000 compounds, 0.58% hits; in the data active = max activation above about 30%; note: 0% is about no effect
#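 Agonist-mode cell screen: cells plated at 1500/well and incubated overnight at 37 °C, then exposed to library compounds for 90 min at 37 °C. Detection reagent was added for 30–60 min at room temperature, and luminescence was read.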
# D1 potentiator: potentiators of human D1 dopamine receptor. potentiation, % at 10 µM. 360,000 compounds, 0.036% hits. AID 504651. HEK293 TREx D1 cells, calcium flux, dopamine EC20 potentiation. P21728; in the data active = potentiation above about 30%; note: 0% is about no effect
# Target sequence (P21728 whole entry, looked up): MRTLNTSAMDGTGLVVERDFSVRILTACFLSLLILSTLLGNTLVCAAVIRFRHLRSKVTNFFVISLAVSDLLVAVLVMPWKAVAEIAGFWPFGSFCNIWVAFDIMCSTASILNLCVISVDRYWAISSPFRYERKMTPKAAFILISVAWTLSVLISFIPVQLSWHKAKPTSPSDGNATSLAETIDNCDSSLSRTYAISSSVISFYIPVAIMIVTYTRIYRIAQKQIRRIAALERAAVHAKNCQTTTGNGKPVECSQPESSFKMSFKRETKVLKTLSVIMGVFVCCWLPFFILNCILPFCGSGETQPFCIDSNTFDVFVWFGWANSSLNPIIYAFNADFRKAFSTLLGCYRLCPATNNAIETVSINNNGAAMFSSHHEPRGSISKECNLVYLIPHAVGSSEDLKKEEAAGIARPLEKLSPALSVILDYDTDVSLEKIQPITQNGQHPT
# BCR signal inh: chronic active BCR signaling inhibition; ABC-DLBCL IkBa-CBG/CBR reporter, luminescence ratio, 4 h; Potency, µM (series often up to 46.1 µM), for the others: at the highest dose activity change, negative = inhibition, most hits filed as inhibitors; 340,000 compounds, 0.05% hits; active = well fitted inhibition curve with a large enough effect in the signal ratio, with a control signal flat, not every such curve was filed as active; inconclusive = small, poorly fitted or top-dose-only effect, or effect the other way, or a change in a side signal; the % refers to the signal ratio;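 note: potency is the fitted concentration of half-maximal effect; plate controls were basal doxycycline-induced cells for no effect and cells given 10 µM MG132 for full effect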
#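 Doxycycline induced both beetle luciferases in TMD8 lymphoma cells; IKK-driven degradation limits the IkappaBalpha-fused green signal, while red luminescence normalises for cell number and nonspecific effects. Compounds tested up to 46 uM, 4 hrs.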
# D1 antag: antagonists of human D1 dopamine receptor. AID 504652. 360,000 compounds, 3.2% hits. activity change, negative = inhibition, % at 10 µM. P21728. HEK293 TREx D1 cells, calcium flux, dopamine EC80; hits give low values; in the data active = activity change below about -30%; note: % is set by controls: 0 for no effect and ±100 for the full control effect
#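 Inducible Hek293 Trex D1 cells (tetracycline, overnight, 30 C). Calcium dye 30–90 min RT. Antagonist mode: EC80 dopamine added after 180 s compound read.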
# D1 ag: agonists of human D1 dopamine receptor; P21728; HEK293 T-REx D1 cells, calcium flux, agonist mode; activation, % at 2 µM; 360,000 compounds, 1% hits; in the data active = activation above about 30%; note: 0% is about no effect
#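 Agonism was scored from calcium flux recorded over 180 s (1 read/s) after pintool compound addition, following a 10-cycle baseline. Cells were inducible force-coupled HEK293 TREx D1, plated overnight at 30 C and loaded with no-wash calcium dye.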
# D3 antag: blocks the human D3 dopamine receptor. max response, negative = inhibition, %. P35462. 360,000 compounds, 2.5% hits. D3R cells, DiscoveRx beta-arrestin luminescence, antagonist mode; hits give low values; in the data active = max response below about -50%; inconclusive = no clear call, values can overlap the other calls; note: % is set by controls: 0 for no effect and ±100 for the full control effect
#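 Cells expressing the human receptor were seeded at 1500 cells/well, incubated overnight at 37 degrees C in 5% CO2, then exposed to library compounds with dopamine controls for 90 minutes at 37 degrees C before luminescent detection.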
# The depositor's hits bear a star; ? = inconclusive; . = no result given; ! = not active in a repeat.
SMILES,DRD3 agonist,D1 potentiator,BCR signal inh,D1 antag,D1 ag,D3 antag
CCOc1ccc(-c2nnc3ccc(SCC(=O)Nc4nc5ccc(C)cc5s4)nn23)cc1,5,-15,-4%,-43*,1,3
COc1cc(C=C2CN(C)C(=O)C2=O)ccc1O,-4,.,.,.,.,-13
c1ccc2c(c1)nnn2Cn1nnc2ccccc21,2,.,.,.,.,3
COc1ccc(C#Cc2c(C=O)n(C)c3ccccc23)cc1,24,3,?,.,2,27
N#Cc1ccccc1NC(=O)C(=O)NCC(c1cccnc1)N1CCc2ccccc21 (configuration not stated),-6,0,.,-5,3,.
CC1CCN(Cc2c(O)ccc3c(=O)c(Oc4ccccc4Cl)c(C(F)(F)F)oc23)CC1,-8,-6,.,13,0,.
COc1cccc(NC(=O)Nc2nc(-c3ccc(OC)c(OC)c3)cs2)c1,49*,-8,?,-40*,8,118
COc1ccc2c(c1)c1c(c(=O)n(-c3cccc(C)c3)c(=O)n1Cc1cccc(Cl)c1)n2C,-2,-2,.,-4,0,.
CCn1c(=O)c([N+](=O)[O-])c(NCC(O)c2ccccc2)c2ccccc21 (configuration not stated),-9,1,5%,1,4,-14
O=C(Nc1cccnc1)c1coc(=O)c2ccccc12,-4,3,18µM*,-3,3,6
CC1(C(=O)NCc2ccc(C(F)(F)F)cc2)CCN1Cc1ccc(-c2ccccc2)o1 (configuration not stated),12,.,.,.,.,11
COc1ccccc1NS(=O)(=O)c1cccc(C(=O)NCC(c2cccs2)N(C)C)c1 (configuration not stated),-18,.,.,.,.,-85*
O=S(=O)(c1ccccc1)c1nc(-c2ccccc2Cl)oc1NCCCN1CCOCC1,-17,.,?,.,.,-71*
Cc1cccc(CSc2ncc(CO)n2Cc2ccc(F)cc2)c1,23,-2,.,-17,1,.
Cc1ccnc2c1ccc1ccccc12,-1,-6,?,-18,0,0
COC(=O)C1=C(C)NC(=O)CC1c1ccccc1F (configuration not stated),-1,-7,0%,-18,0,7
CCn1c(N2CCN(S(=O)(=O)c3ccc(OC)cc3)CC2)nc2ccccc21,36*,-2,-3%,-1,18,-1
N#C/C(=C/c1ccc(N2CCCCC2)o1)c1cccc(F)c1,-55,-4,?,1,7,-69*
CC(C)C[C@@H]1CN(CCCC[C@H]2CNC(=O)C(=O)N2CCC2CCCCC2)C(=O)C(=O)N1CC1CCCCC1,-8,.,.,.,.,0
CCc1ccc(-c2nc(CN3CCC(C(=O)NCc4ccc(F)cc4)CC3)c(C)o2)cc1,1,2,?,-10,33*,-16
CC(C)(C)NC[C@H](O)COc1nsnc1N1CCOCC1,-42,-4,-6%,3,0,-54*!
Cc1ccc2nc(-c3ccc(NC(=O)COC(=O)c4ccc(Br)o4)cc3)sc2c1,-2,46*,0%,-7,4,17
Cc1ccccc1C(=O)NNC(=O)C1CCN(C(=O)Nc2ccccc2)CC1,5,-7,?,-45*,0,15
C=Cc1ccc(CSc2nc(-c3ccc(C)cc3)nc3c2Cc2c(CO)cnc(C)c2O3)cc1,13,3,.,-3,1,.
CCc1ccc(-c2nc(CN3CCC(C(=O)NCCN(CC)c4ccccc4)CC3)c(C)o2)cc1,-2,-9,1%,-22,32*,9
CN1CCN(Cc2ccc(-c3ccc(Cl)cc3)o2)CC1,-19,-2,23%,-24,15,-71*
Cc1ccc(OCC(=O)Nc2ccc3c(c2)nc(CCN2CCCC2)n3C)cc1,-5,.,.,.,.,0
CCCn1c(CN(C)Cc2ccccc2)nc2c1c(=O)n(C)c(=O)n2C,6,0,11%,-43*,4,5
COc1ccc(N2CCN(C(=O)CCCNC(=O)Cn3cnc4sc(C)c(C)c4c3=O)CC2)cc1,-19,6,0%,-42*,1,15
COc1cc(CN2CCC(C(=O)NC(c3ccc(F)cc3)c3ncccc3C)CC2)cc(OC)c1 (configuration not stated),-20,.,.,.,.,0
